An excerpt weighted towards active compounds, which were near 2.7% of everything screened.
MRP reversal – reversal of MRP1-mediated doxorubicin resistance, primary screen, H69AR cells, doxorubicin co-treatment | H69AR cells + 2 uM doxorubicin, CellTiter-Glo, 72 h | differential viability (reversal), % at 10 µM | 85,000 compounds, 0.04% hits | AID 602, 2007;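 active = viability drop by adding the cancer drug above about 55%, with treated viability meeting a 40% cutoff, limit read from the data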;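 note: viability without doxorubicin minus viability with 2 µM doxorubicin for each compound; larger differential means the compound sensitizes cells more to doxorubicin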
MRP1 act – H69AR viability gain despite doxorubicin, primary screen, MRP-1 activator project, H69AR cells, CellTiter-Glo | viability increase, % at 10 µM | 140,000 compounds, 0.61% hits | viability rescue;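 active = viability gain under doxorubicin at or above a set limit, the compound median plus 3 SD, cut at about 4.7% in these data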;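 note: MRP-1 overexpressing cells given doxorubicin 25 µM after compound pretreatment; 18-22 h compound pretreatment then 72 h with doxorubicin before readout; 0% = doxorubicin-only wells and 100% = vehicle-treated cells without doxorubicin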
ERb coact inh – inhibitors of ERβ-SRC1 coactivator interaction, primary screen, biochemical, TR-FRET, ERβ LBD, SRC-1 peptide. TR-FRET ER-beta LBD / SRC1-Cy5 peptide binding; receptor agonist-loaded with 1 µM estradiol. inhibition, % at 25.6 µM. 86,000 compounds, 1.3% hits. AID 633, 2007;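 active = compounds whose percent inhibition of the receptor-coactivator binding signal exceeds about 50% in the single-dose screen, limit read from the data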;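 note: 0% = receptor plus peptide wells without compound and 100% = peptide-only wells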
Target sequence (Q92731 whole entry, looked up, the tested form may be a part): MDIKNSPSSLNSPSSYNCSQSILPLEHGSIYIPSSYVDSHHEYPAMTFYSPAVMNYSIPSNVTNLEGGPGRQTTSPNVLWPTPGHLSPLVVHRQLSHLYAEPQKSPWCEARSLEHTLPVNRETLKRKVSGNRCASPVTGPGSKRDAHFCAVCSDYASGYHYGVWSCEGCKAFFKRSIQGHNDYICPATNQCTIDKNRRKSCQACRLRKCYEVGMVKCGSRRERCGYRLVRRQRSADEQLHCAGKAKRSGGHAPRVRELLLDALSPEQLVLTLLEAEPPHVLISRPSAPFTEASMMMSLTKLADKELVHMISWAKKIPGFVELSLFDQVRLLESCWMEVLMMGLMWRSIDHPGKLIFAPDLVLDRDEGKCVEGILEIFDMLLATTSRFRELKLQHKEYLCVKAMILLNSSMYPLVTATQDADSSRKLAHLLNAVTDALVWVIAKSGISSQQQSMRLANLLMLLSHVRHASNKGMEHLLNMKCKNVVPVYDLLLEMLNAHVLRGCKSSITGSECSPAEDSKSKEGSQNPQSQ
ERa SRC1 inh – ERα–SRC-1 coactivator interaction inhibitors, primary screen, biochemical, TR-FRET, ERα LBD, estradiol-bound; Estrogen receptor (Homo sapiens), P03372; TR-FRET ER-alpha LBD / SRC-1 peptide; inhibition, % at 25.6 µM; 86,000 compounds, 1.7% hits; AID 629, 2007; in the data active = inhibition above about 50%;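 note: 0% = receptor plus peptide control and 100% = peptide only without receptor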
ERa SRC1 pot – enhancers of ERα–SRC-1 coactivator binding, primary screen, biochemical, TR-FRET, ERα LBD, low estradiol. Estrogen receptor (Homo sapiens), P03372. TR-FRET ERalpha-LBD/SRC-Cy5 coactivator binding, 2 h; 100 = basal binding, no effect. coactivator binding (% of control), % at 25.6 µM. 86,000 compounds, 1.3% hits; in the data active = activity above about 200%;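 note: binding measured in presence of low estradiol as agonist stimulus; 0% = peptide alone without receptor and 100% = receptor with peptide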
* hit, by the source's call; . = no result given; [ ] = remark or other dose.

SMILES	MRP reversal	MRP1 act	ERb coact inh	ERa SRC1 inh	ERa SRC1 pot
Cc1ccc(C(c2nnnn2Cc2ccccc2)N2CCN(Cc3ccccc3)CC2)cc1 (centres undefined)	-19	-1	-8	1	104
Nc1nc2ccc(O)cc2s1	-13	-7	7	-2	96
O=C(Cn1c(C(=O)N2CCN(C3CCCC3)CC2)cc2sccc21)c1ccccc1	22	-4	-12	6	115
CCOC(=O)c1c(NC(=O)CSc2ncn[nH]2)sc(C)c1C	5	15*	3	4	85
Cc1sc2ncnc(SCC(=O)NC(=O)NCc3ccco3)c2c1C	-3	-2	81*[fluorescence artefact?]	73*	85
COC(=O)[C@@H](N)CS	5	-1	1	-5	110
COc1ccc2c(c1)-c1ccccc1S(=O)(=O)N2C(C)=O	-6	-1	63*[fluorescence artefact?]	87*[fluorescence artefact?]	25
O=C(Cn1c(=O)oc2cc(S(=O)(=O)N3CCCC3)ccc21)N1CCN(c2ccccc2)CC1	-3	-2	7	16	102
CCCCN1CC(O)=C(c2nc(-c3ccc(Cl)cc3)cs2)C1=N	12	-1	38	64*[fluorescence artefact?]	256*[fluorescence artefact?]
COc1ccc(OC)c(S(=O)(=O)Nc2cccc(F)c2)c1	-1	0	2	6	136
Cc1ccc(C2=CC(C)(c3ccc(C)cc3)Nc3nc(C(F)(F)F)nn32)cc1 (centres undefined)	.	6.0*	.	.	.
Cc1onc(-c2c(F)cccc2Cl)c1C(=O)OCC(=O)NCc1ccco1	5	-4	33	52*	79
CC(C)(C)n1ncc(Oc2ccc(Oc3cnn(C(C)(C)C)c(=O)c3Cl)cc2)c(Cl)c1=O	-7	.	7	-13	114
CCn1c(SCC(=O)Nc2cc(C)on2)nc2sc3c(c2c1=O)CCCC3	-2	-8	20	24	96
Cc1nn2c(N3CCN(C(=O)c4ccco4)CC3)cc(C(C)(C)C)nc2c1-c1ccc(Cl)cc1	.	-4	.	.	.
Cc1cccc(-c2nc(CN3CCCC(C(=O)NC4CCCCCC4)C3)c(C)o2)c1 (centres undefined)	-15	-4	-7	-6	90
COc1ccc(OC)c(NC(=O)C(=O)NCCC2=CCCCC2)c1	.	1	.	.	.
Cc1cc(NC(=O)Cn2c(C)nc3ccccc3c2=O)ccc1Br	-1	-2	9	19	265*
Cc1cccc(C)c1NC(=O)CCCSc1nnc(-c2ccco2)o1	2	-2	1	8	109
CCC(=O)Oc1ccc(C(CC)C(CC)c2ccc(OC(=O)CC)cc2)cc1 (centres undefined)	-13	0	-2	-2	577*
CN(Cc1ccccc1)c1oc(COc2ccccc2F)nc1C#N	3	7.4*	-1	6	103
CC1=C(C)C(=O)NC(Nc2nc(C)c3cc(C)cc(C)c3n2)N1 (centres undefined)	-14	.	-4	4	121
O=C(Cn1c(=O)c2c(ncn2Cc2ccccc2)n(Cc2ccccc2)c1=O)N1CCc2ccccc21	16	5.3*	-9	2	98
CC(CCc1ccccc1)NC(=O)CN1CCN(Cc2ccccc2)C1=O (centres undefined)	6	-2	-6	3	108
CCOc1ccc(-c2cc(CCCC(=O)NCc3ccc(C)cc3)no2)cc1	.	0	.	.	.
SMILES	MRP reversal	MRP1 act	ERb coact inh	ERa SRC1 inh	ERa SRC1 pot
Cc1ccc(Cl)cc1N1CCN(C(=O)c2cc3c(=O)[nH]c4ccccc4c3n2C)CC1	.	-3	.	.	.
COC(=O)c1cc(OC)c(OC)cc1NC(=O)c1ccc(Br)o1	0	.	23	57*	187
COc1ccccc1/C=C/C(=O)c1c2c(c(C)[nH]c1=O)CCCC2	.	-4	.	.	.
Cc1c(/C=N/n2cnnc2)c2ccccc2n1CCOc1ccc(Cl)cc1	2	0	5	53*	119
O=C(c1ccc(F)cc1)N1CCN(c2ncccn2)CC1	-5	0	-7	1	119
COc1ccc(/C=N/Nc2nc(Nc3ccccc3)nc(N3CCCCC3)n2)c(OC)c1	.	-1	.	.	.
CCN(CC)c1ccc(C(=O)OCC(=O)Nc2cccc(S(=O)(=O)NC3=NCCCCC3)c2)cc1	.	-2	.	.	.
N#Cc1c(N)oc(-c2ccccc2)c1-c1ccccc1	5	-1	3	-1	93
Cc1cccc(NC(=O)C2CCCN(S(=O)(=O)c3cccc4nsnc34)C2)c1 (centres undefined)	-21	-1	51*[fluorescence artefact?]	23	230*[fluorescence artefact?]
O=C(COC(=O)c1nc(-c2ccccc2)n(-c2cccc(C(F)(F)F)c2)n1)NCc1cccs1	.	3	.	.	.
O=C1[C@@H]2C(Cc3ccc(O)cc3)NC3(C(=O)Nc4ccc(F)cc43)[C@@H]2C(=O)N1c1ccccc1 (some centres undefined)	11	3	10	8	69
CCOC(=O)/C(=N\Nc1ccccc1Cl)N1CCN(Cc2ccccc2)CC1	.	5.1*	.	.	.
Cc1ccc(S(=O)(=O)N2CCCCC2)cc1C(=O)Nc1ncn[nH]1	-3	-2	59*	55*	36
Cc1cnc(C(=O)Nc2ccccc2-c2nnn(CC(=O)NC3CCCC3)n2)cn1	0	-5	23	45	110
COC(=O)C1=C(C)NC(C)=C(C(=O)OC)C1c1ccccc1OCc1c(C)no[n+]1[O-]	6	9.0*	7	6	103
Cc1ccc(C)c(SCC(=O)OCC(=O)c2ccco2)c1	0	-3	63*	65*	70
CC(C)Cn1c2c(c(O)c(C(=O)Nc3ccc(F)cc3)c1=O)CCCC2	-9	6.3*	3	-4	109
COc1ccccc1CNC(=O)C1(c2ccc(Cl)cc2)CC1	.	-2	.	.	.
Cc1noc(C)c1C(=O)N1CCN(Cc2ccccc2)CC1	9	-2	-12	2	97
COc1ccc(/C=C(\C#N)C(=O)OCC(=O)NCc2ccc(Cl)cc2)cc1	.	-4	.	.	.
COc1ccc(C2CC(=O)Nc3ccccc3S2(=O)=O)cc1OC (centres undefined)	14	0	50*	32	55
CCC(C)NC(=O)COc1ccc(Br)c(C)c1 (centres undefined)	2	1	-16	-8	104
Cc1ccc(N2CCN(c3ccc(C)cc3)C2c2cccnc2)cc1	14	1	-4	7	113
C=CCOC(=O)/C(=C/c1cccc2ccccc12)NC(=O)c1ccccc1	.	-1	.	.	.
CN(C)C(=O)c1cn(-c2ccccc2)nc1-c1cccs1	-3	0	-13	-1	115
COc1cccc(/C=N/NC(=O)C[n+]2ccccc2)c1O	.	1	.	.	.
CCOC(=O)COn1c(=O)c(=O)n(O)c2ccccc21	0	-1	50*[fluorescence artefact?]	36	74
Nc1ccc(CC2SC(=O)NC2=O)cc1 (centres undefined)	13	9.4*	-7	1	99

Assay outcomes from PubChem BioAssay.
